# Compounds without any hit were thinned out: in the full panel of roughly 83,000, 20% have a hit.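 Cells were grown in 96-well plates and exposed to the test compound at a single concentration for 48 hours; results are reported as percent growth, with values below 10 considered active.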 A number with no mark means an inactive call. Activity calls are given as the source filed them.
# Assays:
# Assay in all cases: NCI-60 one-dose screen, 48 h (100 = growth as untreated, 0 = no growth, -100 = all killed)
# Settings in all cases: 10 µM unless noted
# HT29 colon = test system: HT29 colon
# SNB-75 CNS = test system: SNB-75 CNS
# SNB-19 CNS = test system: SNB-19 CNS
# U251 CNS = test system: U251 CNS
# PC-3 prostate = test system: PC-3 prostate
# SK-MEL-5 melanoma = test system: SK-MEL-5 melanoma
# LOX IMVI melanoma = test system: LOX IMVI melanoma
# SK-MEL-28 melanoma = test system: SK-MEL-28 melanoma
# UACC-62 melanoma = test system: UACC-62 melanoma
Structure (SMILES),growth (HT29 colon),growth (SNB-75 CNS),growth (SNB-19 CNS),growth (U251 CNS),growth (PC-3 prostate),growth (SK-MEL-5 melanoma),growth (LOX IMVI melanoma),growth (SK-MEL-28 melanoma),growth (UACC-62 melanoma) [%]
COc1cccc(-c2nn(-c3ccccc3)cc2-c2ccnc(NCCNS(=O)(=O)c3cccc(F)c3)c2)c1,16.9%,70.6%,37.2%,27%,19.1%,26.7%,38.3%,,
CCN1CCN(c2nc(C)cc(N(CCCNc3ccnc4cc(Cl)ccc34)Cc3ccco3)n2)CC1,11.4%,66.8%,73.1%,42.2%,53.9%,-37.8% (active),9.87% (active),-63.7% (active),
CCCCC[C@H]1C/C=C2/C(=O)C(Cl)=C[C@@H]2C/C=C\CCCC(=O)O[C@@H](CCCCC)C/C=C2/C(=O)C(Cl)=C[C@@H]2C/C=C\CCCC(=O)O1,-56% (active),11.9%,-57.8% (active),-78.7% (active),-37.7% (active),-94.4% (active),-74.7% (active),-48.1% (active),
COc1ccc2c(c1)c1nc3cc(C)c(C)cc3nc1n2CCN(C)C,-1.79% (active),22.2%,13.6%,-85.8% (active),-14.4% (active),45.3%,,9.16% (active),11
COc1ccc(-c2nc3ncccn3c2-c2nc3ccc(Br)cc3[nH]2)cc1,88.9%,86.8%,89.9%,89.7%,65.5%,74.9%,,92.6%,76.5
COc1cc2c(cc1-c1c(C)noc1C)ncc1nc(C3CCCCC3)n([C@@H](C)COC(F)F)c12,13.5%,31.3%,45.6%,47.1%,30.3%,,12.5%,45.8%,21.9
CC1=NN(c2ccc(S(=O)(=O)O)cc2Cl)C(=O)C1,109%,90.2%,96.2%,107%,103%,,104%,122%,103
O=S(=O)(NCCNc1cc(-c2cn(-c3ccccc3)nc2-c2cccc(O)c2)ccn1)c1ccc(Cl)cc1,0.572% (active),53.8%,47.7%,22.1%,14.9%,15.5%,30%,,
NCCNc1nc(-c2ccccc2)nc2nc(-c3ccccc3)oc12,71.6%,61.9%,89.8%,70.3%,80.4%,89.2%,,103%,99.9
Clc1ccccc1-c1nc(Nc2nc3ccccc3s2)nc(C(Cl)(Cl)Cl)n1,13.1%,58.2%,43.5%,20.5%,40.8%,90.7%,,51.3%,48.1
C=C1C(=O)O[C@H]2[C@H]1CC/C(COC(=O)NCCc1c[nH]c3ccccc13)=C\CC[C@@]1(C)O[C@@H]21,-39.8% (active),61.3%,56.9%,59.9%,35.1%,12.8%,-63.2% (active),-17.6% (active),
Oc1cccc2oc(=S)[nH]c12,113%,86.4%,106%,109%,111%,105%,,104%,101
C=C1CC[C@@H](C(=O)OC)Cc2nc(C)ccc21,104%,100%,97.1%,103%,98.4%,101%,,107%,96.9
COC(=O)[C@]12CC[C@@H](C)[C@H](C)[C@@H]1C1=CC(=O)[C@@H]3[C@@]4(C)C[C@@H](O)[C@H](O)[C@@]5(C)COC(=C45)C[C@@]3(C)[C@]1(C)CC2,27.4%,32.8%,60.8%,39.5%,49.2%,41.3%,57%,,
CCCCC/C(=C\c1ccccc1)C1OC(C)C(C)O1 (stereo not drawn),81.3%,92.2%,98.6%,86.3%,69.6%,92.8%,97.9%,106%,
N#C/C(=C\c1ccc(-c2ccccc2)o1)c1nc(-c2ccco2)cs1,99.8%,91.9%,94.1%,98.3%,77.8%,73.5%,,105%,77.9
C=C(C)[C@@H]1CC[C@]2(C)[C@H](CC=C3[C@@H]4CC(C)(C)CC[C@]4(C=O)CC[C@]32C)[C@@]1(C)CCCN,7.12% (active),87.8%,89.1%,69.6%,47.5%,83%,,89.4%,87.8
CN(C)CCCCC(C(=O)CBr)(c1ccccc1)c1ccccc1,8.94% (active),46%,82.6%,41.5%,51.6%,35%,-39% (active),23.6%,
Oc1ccc(Nc2ccccc2)cc1,99.3%,85.5%,85.8%,86%,65.7%,83%,71.4%,102%,
O=C(/C=C/c1cccc(O)c1)c1ccccc1O,87.7%,72%,90.1%,77%,83.8%,92.3%,,98.2%,87.4
Cc1cc(N2CCN(C)CC2)nc(N(CCNc2ccnc3cc(Cl)ccc23)Cc2ccco2)n1,5.75% (active),66.3%,36.8%,39.3%,34.8%,-82% (active),-5.64% (active),-72.3% (active),
N#CC1=C(N)Oc2ccc3ccccc3c2C1c1ccccc1Cl (stereo not drawn),22.2%,-2.04% (active),33.9%,37.2%,46.1%,42.7%,,61.1%,24.2
COC(=O)[C@]12CC[C@@H](C)[C@H](C)[C@@H]1C1=CC[C@@H]3[C@@]4(C)C[C@@H](O)[C@H](O)[C@@](C)(CO)C4=CC[C@@]3(C)[C@]1(C)CC2,-36.6% (active),-58.7% (active),-80.4% (active),-85.4% (active),-85.1% (active),-98.6% (active),-100% (active),-81% (active),
CCC(=O)c1c(C)[nH]c(C)c1C,36.9%,109%,94%,82.5%,79.9%,88.9%,,134%,95.7
O=c1[nH]c2c3ccncc3cc(-c3cccc(Cl)c3)c2c2cnccc12,28.1%,-21.8% (active),75.7%,13.4%,42.2%,46.3%,19.9%,25%,
O=[N+]([O-])c1cc(S(=O)(=O)c2ccc(F)c([N+](=O)[O-])c2)ccc1F,97%,97.2%,106%,62.8%,107%,106%,,110%,105
[B-][N+](CC)(CC)c1ccccc1,107%,84.1%,105%,99%,99.4%,104%,109%,99.7%,111
COc1cc2c(cc1OC)C(=O)/C(=C/c1cc(-c3ccc4c(c3)OCO4)n[nH]1)C2,-29.5% (active),-4.64% (active),9.31% (active),-75.5% (active),-65.7% (active),48.4%,,0.563% (active),25.8
CC1(c2ccccc2)OC1C(=O)O (stereo not drawn),102%,91.6%,109%,117%,106%,103%,97.4%,98.7%,
N=C(N)c1ccc(S(N)(=O)=O)cc1,105%,96.1%,99.1%,99.4%,98.4%,95.3%,,104%,99.2

# Reference: PubChem BioAssay (NCI)
